# Counter-ions that a name gives are not always drawn. ± gives the standard deviation of the averaged measurements. In all, about 1,100 compounds were measured (“day of extracellular matrix detachment from plate”: median about 16, lowest 2% from about 10 on). The full list was thinned out, with the lowest values kept by preference.
# System: RDEB dermal fibroblasts EB71
# Test: day of extracellular matrix detachment from plate (days); higher = delayed detachment (less fibrotic matrix)
# Conditions: compound concentration: 10 uM
row,SMILES,day of extracellular matrix detachment from plate
1,C=C1CC[C@@]2(O)[C@H]3Cc4ccc(O)c5c4[C@@]2(CCN3CC2CC2)[C@H]1O5 [Nalmefene HCl],13
2,O=C(O[C@H]1C[C@H]2CC[C@@H](C1)[N+]21CCCC1)C(O)(c1ccccc1)c1ccccc1 [Trospium chloride],12
3,Cc1ccc(-c2nc3ccc(C)cn3c2CC(=O)N(C)C)cc1 [Zolpidem],17.7 ± 1.1
4,O=C(O[C@H]1C[N+]2(CCCOc3ccccc3)CCC1CC2)C(O)(c1cccs1)c1cccs1 [Aclidinium Bromide],16.7 ± 2.3
5,Cc1cccc(Cc2c[nH]cn2)c1C [Detomidine HCl],14.7 ± 7.4
6,C=CCN1CC[C@]23c4c5ccc(O)c4O[C@H]2C(=O)CC[C@@]3(O)[C@H]1C5 [Naloxone HCl],17.7 ± 3.5
7,Cc1cccc(C(C)c2c[nH]cn2)c1C (stereo unspecified) [Medetomidine HCl],17 ± 5.2
8,Cc1cccc([C@H](C)c2c[nH]cn2)c1C [Dexmedetomidine],18
9,N[C@@H]1C[C@H]1c1ccccc1 [Tranylcypromine (2-PCPA) HCl],13
10,O=C1CC[C@@]2(O)[C@H]3Cc4ccc(O)c5c4[C@@]2(CCN3CC2CC2)[C@H]1O5 [Naltrexone HCl],10 ± 1.7
11,Cc1cccc([C@H](C)c2c[nH]cn2)c1C [Dexmedetomidine HCl (Precedex)],10 ± 1.7
